Experimental data as given in PMC7862700, “An all-to-all approach to the identification of sequence-specific readers for epigenetic DNA modifications on cytosine”.

How the values were obtained:
Assay in all cases: DAPPL (digital affinity profiling via proximity ligation, sequencing); 10 mM Tris-HCl pH 7.5, 50 mM NaCl, 1 mM DTT, 4% glycerol, room temperature, 30 min; GST-TFs on glutathione beads, 16-mer random dsDNA library, 0.1% formaldehyde crosslink after washing; high values mean tight binding
FEV = molecular target: T1, FEV (Homo sapiens, UniProt Q99581 1-238); settings: protein: recombinant; tags: N-terminal GST; dsDNA, one strand shown
T1 sequence: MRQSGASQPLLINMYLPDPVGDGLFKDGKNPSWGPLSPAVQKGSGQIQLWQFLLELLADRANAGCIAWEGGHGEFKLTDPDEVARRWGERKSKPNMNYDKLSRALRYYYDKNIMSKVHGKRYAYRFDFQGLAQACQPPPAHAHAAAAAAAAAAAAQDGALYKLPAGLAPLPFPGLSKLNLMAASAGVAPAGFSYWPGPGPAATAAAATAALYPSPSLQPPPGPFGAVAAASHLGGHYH
Summary of the method: (§1)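 Beads coated with glutathione captured GST-fused human transcription factors that had been expressed in yeast, and the factors were then given DNA barcodes and pooled with a tag-only sample. The pools were incubated with 200 nmole of a random double-stranded 16-mer DNA library in Tris/NaCl/DTT/glycerol buffer for 30 min at room temperature, washed, crosslinked with 0.1% formaldehyde and proximity-ligated with BsaI/T4 ligase at 37 °C for 1 h. PCR amplification and Illumina NextSeq500 sequencing came last. Binding signal is each hexamer's read frequency for a factor divided by its frequency for the tag-only sample.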

ETV5 = ETV5 (Homo sapiens, UniProt P41161 1-510); settings: protein: recombinant; tags: N-terminal GST; dsDNA, one strand shown
Sequence of ETV5 (P41161 whole entry): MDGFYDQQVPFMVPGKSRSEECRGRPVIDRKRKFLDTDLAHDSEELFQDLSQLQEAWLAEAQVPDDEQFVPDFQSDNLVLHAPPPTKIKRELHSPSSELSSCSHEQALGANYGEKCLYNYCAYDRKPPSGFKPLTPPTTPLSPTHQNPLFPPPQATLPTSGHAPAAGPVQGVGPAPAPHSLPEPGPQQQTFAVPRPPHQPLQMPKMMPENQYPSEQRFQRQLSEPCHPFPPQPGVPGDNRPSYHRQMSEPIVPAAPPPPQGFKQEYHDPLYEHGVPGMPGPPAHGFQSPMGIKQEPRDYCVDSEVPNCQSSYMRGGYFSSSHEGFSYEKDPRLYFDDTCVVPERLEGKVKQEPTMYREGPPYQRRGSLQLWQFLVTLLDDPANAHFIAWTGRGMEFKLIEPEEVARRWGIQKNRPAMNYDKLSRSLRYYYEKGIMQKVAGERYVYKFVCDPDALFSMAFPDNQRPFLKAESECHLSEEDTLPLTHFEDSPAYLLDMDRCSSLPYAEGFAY
Summary of the method: as §1

HSF1 = HSF1 (Homo sapiens, UniProt Q00613 1-529); settings: protein: recombinant; tags: N-terminal GST; chain copies: 3; dsDNA, one strand shown
Sequence of HSF1 (Q00613 whole entry): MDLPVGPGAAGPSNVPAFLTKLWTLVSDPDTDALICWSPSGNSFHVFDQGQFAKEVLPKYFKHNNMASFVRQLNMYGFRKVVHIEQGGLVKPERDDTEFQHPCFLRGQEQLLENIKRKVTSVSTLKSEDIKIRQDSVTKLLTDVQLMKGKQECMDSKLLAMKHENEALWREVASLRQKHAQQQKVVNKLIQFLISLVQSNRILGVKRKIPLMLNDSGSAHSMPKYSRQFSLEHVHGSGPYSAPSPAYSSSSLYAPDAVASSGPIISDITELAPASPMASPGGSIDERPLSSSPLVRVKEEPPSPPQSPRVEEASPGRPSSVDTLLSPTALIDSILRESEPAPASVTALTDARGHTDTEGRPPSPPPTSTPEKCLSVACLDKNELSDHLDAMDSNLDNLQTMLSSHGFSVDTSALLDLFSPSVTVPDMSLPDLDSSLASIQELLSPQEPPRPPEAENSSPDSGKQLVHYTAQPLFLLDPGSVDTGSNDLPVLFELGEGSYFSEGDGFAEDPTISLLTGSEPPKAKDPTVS
Summary of the method: as §1

SPIC = molecular target: T2, SPIC (Homo sapiens, UniProt Q8N5J4 1-248); settings: protein: recombinant; tags: N-terminal GST; dsDNA, one strand shown
T2 sequence: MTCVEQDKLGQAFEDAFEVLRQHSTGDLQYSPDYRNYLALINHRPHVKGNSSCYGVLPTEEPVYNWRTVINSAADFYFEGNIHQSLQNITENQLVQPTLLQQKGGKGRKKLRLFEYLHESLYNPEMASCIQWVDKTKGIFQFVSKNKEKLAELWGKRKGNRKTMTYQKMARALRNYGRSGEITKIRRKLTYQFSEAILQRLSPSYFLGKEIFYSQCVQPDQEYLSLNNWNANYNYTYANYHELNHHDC
Summary of the method: as §1

ELF4 = ELF4 (Homo sapiens, UniProt Q99607 1-663); settings: protein: recombinant; tags: N-terminal GST; dsDNA, one strand shown
Sequence of ELF4 (Q99607 whole entry): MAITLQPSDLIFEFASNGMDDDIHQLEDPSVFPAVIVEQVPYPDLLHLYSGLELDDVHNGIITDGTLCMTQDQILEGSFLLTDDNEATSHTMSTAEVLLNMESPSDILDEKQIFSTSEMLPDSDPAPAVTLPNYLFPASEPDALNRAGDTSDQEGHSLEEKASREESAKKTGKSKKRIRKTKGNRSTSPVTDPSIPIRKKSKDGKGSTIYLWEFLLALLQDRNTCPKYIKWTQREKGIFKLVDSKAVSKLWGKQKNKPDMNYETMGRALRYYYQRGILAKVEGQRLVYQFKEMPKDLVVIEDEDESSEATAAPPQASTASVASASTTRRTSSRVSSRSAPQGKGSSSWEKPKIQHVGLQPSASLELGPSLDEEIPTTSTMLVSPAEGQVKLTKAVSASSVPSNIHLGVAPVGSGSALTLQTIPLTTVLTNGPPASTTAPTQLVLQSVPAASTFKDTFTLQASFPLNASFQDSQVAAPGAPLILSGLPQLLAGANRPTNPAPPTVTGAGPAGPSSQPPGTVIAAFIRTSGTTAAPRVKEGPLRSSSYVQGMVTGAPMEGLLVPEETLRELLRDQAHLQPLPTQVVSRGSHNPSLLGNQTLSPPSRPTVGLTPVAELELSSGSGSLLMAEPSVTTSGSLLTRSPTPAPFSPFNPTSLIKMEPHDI
Summary of the method: as §1

ELK4 = molecular target: T3, ELK4 (Homo sapiens, UniProt P28324-2 1-405); settings: protein: recombinant; tags: N-terminal GST; dsDNA, one strand shown
T3 sequence: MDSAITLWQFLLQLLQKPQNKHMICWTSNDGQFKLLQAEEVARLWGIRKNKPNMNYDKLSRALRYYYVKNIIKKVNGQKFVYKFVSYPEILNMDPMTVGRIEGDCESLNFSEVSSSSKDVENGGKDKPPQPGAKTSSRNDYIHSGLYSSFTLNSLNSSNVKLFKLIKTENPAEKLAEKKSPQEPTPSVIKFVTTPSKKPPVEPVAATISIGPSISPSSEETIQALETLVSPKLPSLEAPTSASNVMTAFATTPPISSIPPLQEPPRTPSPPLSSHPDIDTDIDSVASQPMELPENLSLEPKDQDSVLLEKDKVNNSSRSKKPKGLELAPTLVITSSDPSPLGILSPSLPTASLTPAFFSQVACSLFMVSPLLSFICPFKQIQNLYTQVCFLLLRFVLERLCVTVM
Summary of the method: as §1

ETV2 = molecular target: T4, ETV2 (Homo sapiens, UniProt O00321 1-342); settings: protein: recombinant; tags: N-terminal GST; dsDNA, one strand shown
T4 sequence: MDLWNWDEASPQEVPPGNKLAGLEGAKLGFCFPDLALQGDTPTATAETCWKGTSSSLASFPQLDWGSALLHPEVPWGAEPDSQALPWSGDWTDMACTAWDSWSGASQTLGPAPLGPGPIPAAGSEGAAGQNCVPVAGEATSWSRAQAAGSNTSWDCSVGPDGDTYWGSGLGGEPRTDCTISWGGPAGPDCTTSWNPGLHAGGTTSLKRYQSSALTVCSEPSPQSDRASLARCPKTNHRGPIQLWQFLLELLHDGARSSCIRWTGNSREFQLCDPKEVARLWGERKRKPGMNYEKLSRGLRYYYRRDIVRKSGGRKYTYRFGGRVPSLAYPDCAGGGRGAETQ
Summary of the method: as §1

ELF3 = molecular target: T5, ELF3 (Homo sapiens, UniProt P78545 1-371); settings: protein: recombinant; tags: N-terminal GST; dsDNA, one strand shown
T5 sequence: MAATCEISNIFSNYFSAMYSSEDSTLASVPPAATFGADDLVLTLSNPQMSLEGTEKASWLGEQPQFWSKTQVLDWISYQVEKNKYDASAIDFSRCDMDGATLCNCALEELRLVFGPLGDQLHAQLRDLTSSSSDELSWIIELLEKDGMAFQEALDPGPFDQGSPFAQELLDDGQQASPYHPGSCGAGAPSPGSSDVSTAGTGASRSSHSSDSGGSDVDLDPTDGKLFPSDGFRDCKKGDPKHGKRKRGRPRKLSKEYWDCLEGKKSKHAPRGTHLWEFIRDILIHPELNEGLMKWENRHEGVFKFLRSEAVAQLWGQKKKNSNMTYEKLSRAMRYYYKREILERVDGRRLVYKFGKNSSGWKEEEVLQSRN
Summary of the method: as §1

CRX = CRX (Homo sapiens, UniProt O43186 1-299); settings: protein: recombinant; tags: N-terminal GST; dsDNA, one strand shown
Sequence of CRX (O43186 whole entry): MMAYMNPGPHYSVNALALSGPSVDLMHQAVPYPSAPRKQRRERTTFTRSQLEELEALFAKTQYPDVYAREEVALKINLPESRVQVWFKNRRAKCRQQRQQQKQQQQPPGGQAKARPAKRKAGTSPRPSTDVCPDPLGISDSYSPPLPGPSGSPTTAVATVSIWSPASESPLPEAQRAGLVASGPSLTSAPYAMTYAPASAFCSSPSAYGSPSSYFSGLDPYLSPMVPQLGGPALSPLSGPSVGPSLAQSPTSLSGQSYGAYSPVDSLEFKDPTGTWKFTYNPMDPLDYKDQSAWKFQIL
Summary of the method: as §1

ETV1 = ETV1 (Homo sapiens, UniProt P50549 1-477); settings: protein: recombinant; tags: N-terminal GST; dsDNA, one strand shown
Sequence of ETV1 (P50549 whole entry): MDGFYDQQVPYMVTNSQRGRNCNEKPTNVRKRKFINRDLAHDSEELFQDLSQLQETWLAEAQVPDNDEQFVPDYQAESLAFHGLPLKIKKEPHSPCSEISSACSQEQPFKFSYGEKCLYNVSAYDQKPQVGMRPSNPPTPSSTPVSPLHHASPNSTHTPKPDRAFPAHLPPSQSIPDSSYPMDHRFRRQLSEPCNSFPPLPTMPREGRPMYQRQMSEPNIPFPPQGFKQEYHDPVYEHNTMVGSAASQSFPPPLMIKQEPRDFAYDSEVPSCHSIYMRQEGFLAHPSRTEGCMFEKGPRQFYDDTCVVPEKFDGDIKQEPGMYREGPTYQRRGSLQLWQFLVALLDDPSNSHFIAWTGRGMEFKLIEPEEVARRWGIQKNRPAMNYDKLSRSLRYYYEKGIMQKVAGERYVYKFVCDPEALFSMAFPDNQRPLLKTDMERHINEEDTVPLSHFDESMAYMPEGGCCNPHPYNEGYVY
Summary of the method: as §1

ATAGTA
binding signal (FEV): 1.16 fold enrichment (6-mer frequency, TF over GST control)
binding signal (ETV5): 1.18 fold enrichment (6-mer frequency, TF over GST control)
binding signal (HSF1): 1.16 fold enrichment (6-mer frequency, TF over GST control)
binding signal (SPIC): 1.29 fold enrichment (6-mer frequency, TF over GST control)
binding signal (ELF4): 1.16 fold enrichment (6-mer frequency, TF over GST control)
binding signal (ELK4): 1.24 fold enrichment (6-mer frequency, TF over GST control)
binding signal (ETV2): 1.34 fold enrichment (6-mer frequency, TF over GST control)
binding signal (ELF3): 1.2 fold enrichment (6-mer frequency, TF over GST control)
binding signal (CRX): 1.24 fold enrichment (6-mer frequency, TF over GST control)
binding signal (ETV1): 1.13 fold enrichment (6-mer frequency, TF over GST control)
